Records with an inconclusive call do not appear. Active and inactive are the calls of the source. Calls come from the whole dose curve; as a rule, active = well fitted curve in the direction sought with a large enough effect; inconclusive = small, poorly fitted or top-dose-only effect, or another doubt; inactive = no such curve, though single readings can be large; an effect the other way counts as inactive or inconclusive.
Tests used:
[1] = HPAF-II 24hr Apoptosis Induction qHTS against the NCATS CANVASS Library (AID 1347356)
Outline: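 Apoptosis induction in HPAF-II pancreatic cancer cells is measured as caspase-3/7 luminescence after a 24-hour exposure to compounds.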

[2] = HEK293 18hr Apoptosis Induction qHTS against the NCATS CANVASS Library (AID 1347357)
Outline: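 Caspase-Glo 3/7 luminescence (15 min, room temperature) measured apoptosis after an 18-hour, 37 degrees C exposure of HEK293 cells (500 cells/well) to compounds in 11 points.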

[3] = HPAF-II 12hr Apoptosis Induction qHTS against the NCATS CANVASS Library (AID 1347358)
Outline: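 Apoptosis in HPAF-II pancreatic cancer cells is scored as caspase 3/7 luminescence following a 12-hour exposure to an 11-point compound series.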

[4] = HEK293 24hr Apoptosis Induction qHTS against the NCATS CANVASS Library (AID 1347359)
Outline: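 HEK293 cells, 500 per well, exposed to an 11-point compound series for 24 hours at 37 degrees C. Caspase 3/7 activity read by Caspase-Glo luminescence (DEVD substrate) after 15 min at room temperature.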

[5] = HPAF-II 18hr Apoptosis Induction qHTS against the NCATS CANVASS Library (AID 1347360)
Outline: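 Caspase-3/7 activation was measured with luminescent Caspase-Glo 3/7 reagent (15 min, RT) in HPAF-II cancer cells (500 cells/well). Before detection, cells had been treated for 18 h at 37 C with compounds (11 points).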

[6] = HEK293 12hr Apoptosis Induction qHTS against the NCATS CANVASS Library (AID 1347361)
Outline: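 HEK293 cells (500/well, DMEM + 10% FBS) were exposed to natural products across an 11-point series for 12 hours at 37 degrees C. Caspase-3/7 activity was then measured with DEVD luciferase luminescence after 15 min at room temperature.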

[7] = molecular target: Luciferin 4-monooxygenase (Photinus pyralis) (UniProt P08659); experiment: Firefly luciferase counterscreen qHTS: Assay Interference Panel against the NCATS CANVASS Library (AID 1347363); note: series mostly up to about 57 µM
Chain of Luciferin 4-monooxygenase (Photinus pyralis) (P08659 whole entry, looked up): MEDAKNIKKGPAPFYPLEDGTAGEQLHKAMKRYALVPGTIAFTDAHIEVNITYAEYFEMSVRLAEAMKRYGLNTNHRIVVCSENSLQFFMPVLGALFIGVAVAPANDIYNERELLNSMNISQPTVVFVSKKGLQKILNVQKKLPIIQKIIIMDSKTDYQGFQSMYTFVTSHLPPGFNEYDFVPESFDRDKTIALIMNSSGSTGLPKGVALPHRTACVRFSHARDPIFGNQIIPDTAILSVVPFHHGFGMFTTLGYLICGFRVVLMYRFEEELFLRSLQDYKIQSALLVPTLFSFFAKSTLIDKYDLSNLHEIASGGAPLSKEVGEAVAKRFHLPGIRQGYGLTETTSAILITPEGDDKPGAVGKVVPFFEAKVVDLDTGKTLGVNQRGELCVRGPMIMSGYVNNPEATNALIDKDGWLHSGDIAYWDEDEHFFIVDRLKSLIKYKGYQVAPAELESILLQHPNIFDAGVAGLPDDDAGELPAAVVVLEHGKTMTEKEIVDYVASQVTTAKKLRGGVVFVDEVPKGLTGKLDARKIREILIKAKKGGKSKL
Outline: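 Purified P. pyralis luciferase (0.04 ug/mL, 4x reagent) added to Tris-acetate buffer with 0.013 mM D-luciferin, 0.013 mM ATP and 13.3 mM Mg-acetate; compounds preincubated 15 min, then luminescence read after 5 min, RT.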

[8] = qHTS for ATAD5 Agonist screened against the NCATS CANVASS Library (AID 1347367);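 note: luciferase reporter driven by ATAD5 which rises upon DNA damage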
Outline: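 Genotoxicity via ATAD5-luciferase luminescence after 16 h compound exposure (11-point series) at 37C in HEK293T-ATAD5 cells. CellTiter-Fluor viability read precedes the luminescence read; MMS serves as positive control.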

[9] = J3T Cancer Cell Toxicity qHTS against the NCATS CANVASS Library (AID 1347371); note: potency is the fitted concentration of half-maximal effect
Outline: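 Viability of the J3T glioma line from dog is scored by ATP luminescence after a 72 hr incubation with natural products.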

[10] = qHTS for Hypoxia signaling pathway (HIF-1) agonists against the NCATS CANVASS Library (AID 1347375)
Outline: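 Inducers of HIF-1 signaling were detected in ME-180 cells bearing an HRE-driven beta-lactamase reporter after 17 h compound exposure. Activity came from CCF4-AM FRET emission ratio (460/530 nm) in qHTS format.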

[11] = DH5-alpha competent E. coli microbial cell viability qHTS against the NCATS CANVASS Library (AID 1347377); conditions: outcome: dose series up to 46.1 µM unless noted
Outline: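 Cell viability of competent DH5-alpha E. coli is scored from ATP content by luminescence. Cells sit overnight at 37C with compound across an 11-point concentration series.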

[12] = Inflammasome Signaling qHTS Counterscreen: IL-1-beta AlphaLISA counterscreen against the NCATS CANVASS Library (AID 1347381);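 note: cell-free check with purified IL-1β in medium and no THP-1 cells; series mostly up to about 57 µM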
Outline: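 To flag interference with the AlphaLISA read-out, a known amount of purified IL-1-beta (4 pg) replaced cell supernatant. Detection used anti-IL-1-beta acceptor beads, biotinylated antibody and streptavidin donor beads at room temperature.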

[13] = Cytotoxicity qHTS for assessment of Hepg2 cells membrane integrity screened against the NCATS CANVASS Library (AID 1347387)
Outline: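 Fluorescence proportional to lysed-cell number, from LDH leaking out of HepG2 cells exposed 5 hr at 37C to 0.59 nM - 46 uM compound (11-point qHTS), is measured after 10 min with CytoTox-ONE.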

[14] = qHTS for activators of dead-cell proteases activity screened against the NCATS CANVASS Library (AID 1347392);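 note: luminescence from protease leaking out of membrane-damaged cells cleaving impermeant substrate; rising signal means more cytotoxicity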
Outline: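 HepG2 cells, 2000/well, attached 18 h at 37C, then exposed to compounds (11-point qHTS) for 5 h. Dead-cell protease release read as luminescence from cell-impermeant AAF-aminoluciferin substrate after 15 min at room temperature.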

[15] = Redox Reaction Profiling qHTS: Assay Interference Panel against the NCATS CANVASS Library (AID 1347401)
Outline: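 Compounds in 11-point series incubated with 5 uM resazurin and 200 uM DTT in 50 mM HEPES pH 7.3, 50 mM NaCl. Resorufin fluorescence (Ex 525/Em 598) read before and after 15 min in the dark.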

Measured: Potency

CCCCC1CC[C@H]2CCCC(CCC)N12 (some centres not stated)
inactive: [1] | [2] | [3] | [4] | [5] | [6] | [7] | [8] | [9] | [10] | [11] | [12] | [13] | [14] | [15]

CC[C@@H]1CN2CCc3c([nH]c4cccc(OC)c34)[C@@H]2C[C@@H]1/C(=C\OC)C(=O)OC
inactive: [1] | [2] | [3] | [4] | [5] | [6] | [7] | [8] | [10] | [11] | [12] | [13] | [14]

C1=C2CCCN[C@H]2C2CC1[C@H]1CCCCN1C2 (some centres not stated)
inactive: [1] | [2] | [3] | [4] | [5] | [6] | [7] | [8] | [9] | [10] | [11] | [12] | [13] | [14] | [15]

C/C=C/[C@@H]1[C@H]2C[C@@H](C)CC[C@@H]2C(C)=C[C@H]1C(=O)c1c(O)c(-c2ccc(O)cc2)c[nH]c1=O
inactive: [1] | [2] | [3] | [4] | [5] | [6] | [7] | [8] | [9] | [10] | [11] | [12] | [13] | [14] | [15]

CC(C)CC1C(=O)O[C@H](C(C)C)C(=O)N(C)C(CC(C)C)C(=O)O[C@@H](C(C)C)C(=O)N(C)C(CC(C)C)C(=O)O[C@H](C(C)C)C(=O)N(C)C(CC(C)C)C(=O)O[C@@H](C(C)C)C(=O)N1C (some centres not stated)
inactive: [1] | [2] | [3] | [5] | [6] | [7] | [8] | [9] | [10] | [11] | [12] | [13] | [14] | [15]

C[N+](C)(C)CCc1c[nH]c2ccccc12
inactive: [1] | [2] | [3] | [4] | [5] | [6] | [7] | [8] | [9] | [10] | [11] | [12] | [13] | [14] | [15]

C=CC(C)(C)[C@@]12C[C@H]3C(=O)N/C(=C/c4cnc[nH]4)C(=O)N3[C@@H]1Nc1ccccc12
inactive: [1] | [2] | [3] | [4] | [5] | [6] | [7] | [8] | [9] | [10] | [11] | [12] | [13] | [14] | [15]

C/C=C(\C)C(=O)O[C@@H]1[C@@H](O)[C@@H]2O[C@H]3[C@H](O[C@@H](CCCCC)CCCCCCC(=O)CCC(=O)OC[C@@H](O2)[C@H]1OC(=O)/C=C/c1ccccc1)O[C@H](C)[C@H](OC(C)=O)[C@@H]3O
inactive: [1] | [2] | [3] | [4] | [5] | [6] | [7] | [8] | [9] | [10] | [11] | [12] | [13] | [14] | [15]

C/C=C1/CN2CC[C@]34C(=C(C(=O)OC)[C@H]1C[C@H]23)Nc1ccccc14
inactive: [1] | [2] | [3] | [4] | [5] | [6] | [7] | [8] | [9] | [10] | [11] | [12] | [13] | [14] | [15]

C[C@]12CC(O)C3[C@@H](CC[C@@H]4C[C@@H](O)CC[C@]34CO)[C@@]1(O)CC[C@@H]2C1=CC(=O)OC1 (some centres not stated)
active: [9] 10.5 µM
inactive: [1] | [2] | [3] | [4] | [5] | [6] | [7] | [8] | [10] | [11] | [12] | [13] | [14] | [15]
